In PubChem BioAssay (EPA / NIEHS):
Results filed as inconclusive are left out. The source made the active and inactive calls. The calls were made as follows, unless noted: active = hit-call score of the fitted dose curve at least 0.9, where 1 is the maximum; inactive = score below 0.9.

Assays:
[1] = ATG_PBREM_CIS: Attagene CIS-FACTORIAL HepG2 Assay for human Phenobarbital-responsive Enhancer Module (PBREM) (AID 2282955); details: HepG2 PBREM cis-reporter, Attagene multiplexed transcription; actives raise or lower the signal
Procedure, shortened: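 HepG2, transient MRTU transfection, 24 h dosing; RNA → oligo(dT) RT → PCR → 6-FAM extension → HpaI → CE. Bidirectional fit vs DMSO.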

[2] = biological target: Paired box protein Pax-6 (Homo sapiens) (UniProt P26367); assay: ATG_Pax6_CIS: Attagene CIS-FACTORIAL HepG2 Assay for human Paired Box 6 (PAX6) (AID 2282956); details: HepG2 CIS-FACTORIAL PAX6 reporter transcription, RNA readout; actives raise or lower the signal
Sequence of Paired box protein Pax-6 (Homo sapiens) (P26367 whole entry, looked up): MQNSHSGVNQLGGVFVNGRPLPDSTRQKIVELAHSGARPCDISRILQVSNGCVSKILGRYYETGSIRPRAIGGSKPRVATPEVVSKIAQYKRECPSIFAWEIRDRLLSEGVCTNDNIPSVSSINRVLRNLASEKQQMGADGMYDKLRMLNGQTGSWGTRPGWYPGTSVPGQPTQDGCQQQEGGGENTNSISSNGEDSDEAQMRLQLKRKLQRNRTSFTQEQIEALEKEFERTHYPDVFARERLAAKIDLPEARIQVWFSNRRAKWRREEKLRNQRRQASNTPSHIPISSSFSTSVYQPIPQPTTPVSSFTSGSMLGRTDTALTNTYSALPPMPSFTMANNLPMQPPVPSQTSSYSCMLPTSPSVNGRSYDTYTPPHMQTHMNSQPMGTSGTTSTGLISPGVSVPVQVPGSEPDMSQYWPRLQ
Procedure, shortened: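 Read-out is reporter transcript level, measured by RT-PCR with fluorescent primer extension and capillary electrophoresis after 24 h dosing of transfected HepG2 cells. Activity in either direction fitted relative to DMSO control.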

[3] = ATG_PXRE_CIS: Attagene CIS-FACTORIAL HepG2 Assay for human Pregnane X Receptor Element (PXRE) (AID 2282957); details: HepG2 Attagene CIS-FACTORIAL PXRE reporter, mRNA; actives raise or lower the signal
Procedure, shortened: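 Bidirectional activity, baselined to DMSO, derived from reporter mRNA fluorescence (RT-PCR plus capillary electrophoresis) in HepG2 cells bearing cis-promoter reporter units, 24 h exposure.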

[4] = ATG_PPRE_CIS: Attagene CIS-FACTORIAL HepG2 Assay for human Peroxisome Proliferator-activated Response Element (PPRE) (AID 2282958); details: HepG2 PPRE cis-element reporter, Attagene transcription factor profiling; actives raise or lower the signal
Procedure, shortened: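 Transcript-level reporter induction in transfected HepG2 cells after 24 h chemical exposure, quantified by fluorescence from RT-PCR products separated by capillary electrophoresis.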

[5] = ATG_RORE_CIS: Attagene CIS-FACTORIAL HepG2 Assay for human RAR-related Orphan Receptor Element (RORE) (AID 2282959); details: HepG2 Attagene cis-factorial RORE reporter, mRNA; actives raise or lower the signal
Procedure, shortened: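 Multiplexed reporter assay measuring mRNA induction from a cis promoter element in transiently transfected HepG2 cells after 24 h treatment. Detection via RT-PCR and capillary electrophoresis fluorescence; DMSO serves as baseline.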

[6] = ATG_Sox_CIS: Attagene CIS-FACTORIAL HepG2 Assay for human SRY-box transcription factor (SOX) (AID 2282960); details: HepG2 Attagene cis-factorial SOX reporter, mRNA; actives raise or lower the signal
Procedure, shortened: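 Cells were transfected with reporter constructs under cis-regulatory promoters, then exposed to chemicals for 24 h. Reporter transcripts were quantified by fluorescence after RT-PCR and capillary electrophoresis; activity was fitted in both directions against DMSO.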

[7] = biological target: Transcription factor Sp1 (Homo sapiens) (UniProt P08047); assay: ATG_Sp1_CIS: Attagene CIS-FACTORIAL HepG2 Assay for human Specificity Protein 1 (Sp1) (AID 2282961); details: HepG2 Sp1 cis-reporter transcription, actives raise or lower the signal
Sequence of Transcription factor Sp1 (Homo sapiens) (P08047 whole entry, looked up): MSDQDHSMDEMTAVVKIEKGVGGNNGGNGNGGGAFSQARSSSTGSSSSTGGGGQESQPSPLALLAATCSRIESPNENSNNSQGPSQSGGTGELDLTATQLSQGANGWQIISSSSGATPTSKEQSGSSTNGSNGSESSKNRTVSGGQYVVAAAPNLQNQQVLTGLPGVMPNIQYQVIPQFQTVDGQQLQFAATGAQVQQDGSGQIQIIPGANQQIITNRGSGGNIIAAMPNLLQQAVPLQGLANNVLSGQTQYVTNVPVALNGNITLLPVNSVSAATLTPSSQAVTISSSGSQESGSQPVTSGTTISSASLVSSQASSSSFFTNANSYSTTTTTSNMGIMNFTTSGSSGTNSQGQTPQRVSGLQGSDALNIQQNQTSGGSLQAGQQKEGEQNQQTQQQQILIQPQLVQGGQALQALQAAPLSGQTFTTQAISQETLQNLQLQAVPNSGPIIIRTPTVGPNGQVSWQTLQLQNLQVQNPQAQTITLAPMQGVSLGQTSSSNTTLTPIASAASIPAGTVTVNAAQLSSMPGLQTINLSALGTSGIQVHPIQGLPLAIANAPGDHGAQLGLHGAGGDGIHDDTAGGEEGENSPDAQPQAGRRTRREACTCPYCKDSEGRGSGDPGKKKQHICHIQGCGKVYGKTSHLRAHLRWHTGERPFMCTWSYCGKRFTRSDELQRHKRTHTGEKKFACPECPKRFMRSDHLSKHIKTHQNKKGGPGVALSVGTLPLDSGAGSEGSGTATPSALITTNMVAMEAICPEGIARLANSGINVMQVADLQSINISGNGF
Procedure, shortened: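 Measures mRNA induction of an Sp1-linked reporter in HepG2 cells 24 h post-dosing. Multiplexed reporters read by RT-PCR and capillary electrophoresis; DMSO serves as negative control and baseline.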

[8] = ATG_SREBP_CIS: Attagene CIS-FACTORIAL HepG2 Assay for human Sterol Regulatory Element Binding (SREBP) (AID 2282962); details: HepG2 Attagene cis-factorial SREBP reporter, mRNA; actives raise or lower the signal
Procedure, shortened: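 Endogenous SREBP activity read as cis-element-driven reporter transcript in transiently transfected HepG2, 24 h post-dosing; quantified via RT-PCR plus capillary electrophoresis of fluorescent fragments. Gain or loss of signal fitted relative to DMSO baseline.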

[9] = biological target: Signal transducer and activator of transcription 3 (Homo sapiens) (UniProt P40763); assay: ATG_STAT3_CIS: Attagene CIS-FACTORIAL HepG2 Assay for human Signal Transducer and Activator of Transcription 3 (STAT3) (AID 2282963); details: HepG2, Attagene cis-factorial STAT3 reporter transcription; actives raise or lower the signal
Sequence of Signal transducer and activator of transcription 3 (Homo sapiens) (P40763 whole entry, looked up, the tested form may be a part): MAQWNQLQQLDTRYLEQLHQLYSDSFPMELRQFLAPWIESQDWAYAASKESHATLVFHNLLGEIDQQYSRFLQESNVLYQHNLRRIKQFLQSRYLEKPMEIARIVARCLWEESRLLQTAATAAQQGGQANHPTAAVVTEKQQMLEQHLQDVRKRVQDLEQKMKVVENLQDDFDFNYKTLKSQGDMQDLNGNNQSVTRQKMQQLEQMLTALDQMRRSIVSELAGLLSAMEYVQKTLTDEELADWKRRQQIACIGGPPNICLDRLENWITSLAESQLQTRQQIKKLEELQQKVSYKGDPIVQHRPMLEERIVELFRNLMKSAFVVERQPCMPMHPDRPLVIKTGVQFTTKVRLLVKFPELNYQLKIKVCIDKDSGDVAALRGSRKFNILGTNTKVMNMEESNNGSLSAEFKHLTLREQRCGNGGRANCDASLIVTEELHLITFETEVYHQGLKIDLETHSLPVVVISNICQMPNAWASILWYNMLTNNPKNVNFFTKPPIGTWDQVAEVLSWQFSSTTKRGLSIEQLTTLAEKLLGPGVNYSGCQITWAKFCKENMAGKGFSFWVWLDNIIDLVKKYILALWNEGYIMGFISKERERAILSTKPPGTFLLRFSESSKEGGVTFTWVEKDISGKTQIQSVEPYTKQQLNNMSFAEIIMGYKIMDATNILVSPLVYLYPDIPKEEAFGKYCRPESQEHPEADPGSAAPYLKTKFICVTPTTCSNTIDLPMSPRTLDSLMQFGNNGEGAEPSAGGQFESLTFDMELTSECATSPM
Procedure, shortened: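 Readout: fluorescent reporter mRNA fragments resolved by capillary electrophoresis. Setup: HepG2 transfected with MRTUs reporting endogenous transcription-factor activity, dosed 24 h. Gain or loss of signal fitted bidirectionally against DMSO control.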

[10] = ATG_TA_CIS: Attagene CIS-FACTORIAL HepG2 Assay for human TA Basal Promoter (AID 2282964); details: HepG2 Attagene CIS-factorial TA basal promoter reporter; actives raise or lower the signal
Procedure, shortened: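 Multiplexed mRNA reporter assay, HepG2, 24 h. Reporter cDNA amplified, 6-FAM primer-extended, HpaI-cut, CE-sized; DMSO = negative control and baseline.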

[11] = ATG_TCF_b_cat_CIS: Attagene CIS-FACTORIAL HepG2 Assay for human T-Cell-Factor with beta-catenin (TCF/b-cat) (AID 2282965); details: HepG2 TCF/beta-catenin cis-reporter transcription, actives raise or lower the signal
Procedure, shortened: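 Cells of the HepG2 line carry transiently transfected reporter units whose promoters respond to endogenous factors. Twenty-four hours post-dosing, reporter mRNA induction is measured by fluorescent RT-PCR and capillary electrophoresis, with DMSO as baseline.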

[12] = ATG_TAL_CIS: Attagene CIS-FACTORIAL HepG2 Assay for human TAL Basal Promoter (AID 2282966); details: HepG2 Attagene cis-factorial TAL promoter reporter; actives raise or lower the signal;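 also: background control endpoint measuring basal TAL promoter reporter mRNA not a specific factor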
Procedure, shortened: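 Human hepatoma HepG2 cells, transfected with promoter-regulated reporter units, were treated 24 h. Reporter transcript levels, measured through RT-PCR and capillary electrophoresis, were fitted for gain or loss relative to DMSO.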

[13] = ATG_TGFb_CIS: Attagene CIS-FACTORIAL HepG2 Assay for human Transforming Growth Factor (TGF) (AID 2282967); details: HepG2 Attagene CIS TGFb reporter, mRNA transcription; actives raise or lower the signal
Procedure, shortened: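 Transcript-level reporter readout: HepG2 transfectants, 24 h exposure, RNA to cDNA, reporter-specific PCR, fluorescent primer extension, capillary sizing against ROX standards. Gain- or loss-of-signal relative to DMSO.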

[14] = ATG_VDRE_CIS: Attagene CIS-FACTORIAL HepG2 Assay for human Vitamin D Receptor Element (VDRE) (AID 2282968); details: HepG2 VDRE cis-reporter transcription, actives raise or lower the signal
Procedure, shortened: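 Transient MRTU transfection of HepG2, 24 h compound exposure. Readout: reporter transcripts via RT-PCR and capillary electrophoresis, fluorescence. Bidirectional fit vs DMSO.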

[15] = biological target: Nuclear receptor subfamily 1 group I member 3 (Homo sapiens) (UniProt Q14994); assay: ATG_CAR_TRANS: Attagene TRANS-FACTORIAL HepG2 Assay for human Constitutive Androstane Receptor (CAR) (AID 2282969; active = hit-call score of the fitted dose curve at least 0.9, where 1 is the maximum;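 also: activators raise reporter mRNA above DMSO so AC50 marks induction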); details: HepG2 Attagene TRANS-FACTORIAL CAR reporter
Sequence of Nuclear receptor subfamily 1 group I member 3 (Homo sapiens) (Q14994 whole entry, looked up, the tested form may be a part): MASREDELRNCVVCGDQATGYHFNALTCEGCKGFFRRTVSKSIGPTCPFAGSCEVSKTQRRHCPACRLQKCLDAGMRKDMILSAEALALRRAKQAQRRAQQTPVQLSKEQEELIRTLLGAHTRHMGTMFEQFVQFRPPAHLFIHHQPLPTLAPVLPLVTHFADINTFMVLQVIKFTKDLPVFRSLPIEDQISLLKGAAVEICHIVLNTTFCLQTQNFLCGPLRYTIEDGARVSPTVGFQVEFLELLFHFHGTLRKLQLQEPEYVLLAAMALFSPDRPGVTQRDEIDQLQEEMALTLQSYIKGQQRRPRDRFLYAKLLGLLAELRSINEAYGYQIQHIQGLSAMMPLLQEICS
Procedure, shortened: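 Transiently transfected HepG2, multiplex TRANS reporters (CAR-Gal4 chimera driving GAL4-UAS reporter). 24 h dosing. Readout: reporter transcript by RT-PCR + capillary electrophoresis, fluorescence intensity; positive direction vs DMSO.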

[16] = biological target: Estrogen receptor (Homo sapiens) (UniProt P03372); assay: ATG_ERa_TRANS: Attagene TRANS-FACTORIAL HepG2 Assay for human Estrogen Receptor alpha (ERa) (AID 2282970; active = hit-call score of the fitted dose curve at least 0.9, where 1 is the maximum); details: HepG2 Attagene TRANS ERa GAL4 reporter, mRNA
Sequence of Estrogen receptor (Homo sapiens) (P03372 whole entry, looked up, the tested form may be a part): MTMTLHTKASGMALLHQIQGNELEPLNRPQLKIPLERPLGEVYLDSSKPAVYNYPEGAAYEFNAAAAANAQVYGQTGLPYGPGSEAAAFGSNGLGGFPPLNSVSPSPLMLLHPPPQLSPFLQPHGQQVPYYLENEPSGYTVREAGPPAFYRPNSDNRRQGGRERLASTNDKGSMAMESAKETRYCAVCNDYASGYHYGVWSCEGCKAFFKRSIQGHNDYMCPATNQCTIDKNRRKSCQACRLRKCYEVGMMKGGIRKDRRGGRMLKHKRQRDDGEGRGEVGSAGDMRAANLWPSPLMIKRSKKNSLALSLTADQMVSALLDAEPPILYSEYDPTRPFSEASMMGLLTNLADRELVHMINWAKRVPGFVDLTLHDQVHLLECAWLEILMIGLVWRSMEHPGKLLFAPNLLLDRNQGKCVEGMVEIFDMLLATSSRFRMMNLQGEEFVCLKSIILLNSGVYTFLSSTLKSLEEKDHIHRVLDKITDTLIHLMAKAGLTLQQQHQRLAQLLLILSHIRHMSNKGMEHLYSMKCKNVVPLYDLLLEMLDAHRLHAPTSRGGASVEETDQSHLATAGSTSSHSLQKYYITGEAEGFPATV
Procedure, shortened: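 Signal derives from fluorescence of labelled reporter PCR fragments separated by capillary electrophoresis. HepG2 cells transiently carrying multiple GAL4-UAS reporter units were treated 24 hours, and induction above DMSO baseline was fitted as activity.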

[17] = biological target: X-box-binding protein 1 (Homo sapiens) (UniProt P17861); assay: ATG_Xbp1_CIS: Attagene CIS-FACTORIAL HepG2 Assay for human X-box Binding Protein 1 (XBP1) (AID 2282972); details: HepG2 XBP1 cis-element reporter, Attagene multiplex; actives raise or lower the signal
Sequence of X-box-binding protein 1 (Homo sapiens) (P17861 whole entry, looked up): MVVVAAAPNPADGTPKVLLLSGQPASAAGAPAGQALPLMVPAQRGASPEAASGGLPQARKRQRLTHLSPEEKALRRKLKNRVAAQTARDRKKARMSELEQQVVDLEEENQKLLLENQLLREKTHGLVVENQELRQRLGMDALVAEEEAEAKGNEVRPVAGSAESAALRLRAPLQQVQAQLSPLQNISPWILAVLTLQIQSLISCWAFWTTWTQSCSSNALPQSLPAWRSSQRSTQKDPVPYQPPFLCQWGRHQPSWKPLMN
Procedure, shortened: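 Reporter transcripts were quantified by RT-PCR with fluorescent primer extension and capillary electrophoresis after 24 h chemical exposure. Cells: transiently transfected HepG2 carrying cis-regulated reporter constructs; data fitted bidirectionally relative to DMSO.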

[18] = ATG_M_19_TRANS: Attagene TRANS-FACTORIAL HepG2 Assay for M19 Transcription Factor (Internal Marker) (AID 2282974; active = hit-call score of the fitted dose curve at least 0.9, where 1 is the maximum); details: HepG2 Attagene TRANS-FACTORIAL M19 internal marker reporter
Procedure, shortened: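 After transfection of HepG2 with GAL4-UAS-driven reporter constructs, cells are dosed for 24 h. Total RNA is reverse-transcribed, reporter sequences PCR-amplified and labelled, then HpaI-digested and sized by capillary electrophoresis.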

[19] = ATG_GAL4_TRANS: Attagene TRANS-FACTORIAL HepG2 Assay for GAL4 (Internal Marker) (AID 2282976; active = hit-call score of the fitted dose curve at least 0.9, where 1 is the maximum); details: HepG2 Attagene TRANS GAL4 internal marker reporter
Procedure, shortened: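 Liver HepG2 line bearing multiplexed GAL4-UAS reporter constructs; 24 h chemical treatment. Transcripts were quantified as fluorescent fragments on capillary electrophoresis after RT-PCR and HpaI cut, with activity fitted upward from DMSO.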

[20] = biological target: Steroid hormone receptor ERR1 (Homo sapiens) (UniProt P11474); assay: ATG_ERRa_TRANS: Attagene TRANS-FACTORIAL HepG2 Assay for human Estrogen-Related Receptor alpha (ERRa) (AID 2282971; active = hit-call score of the fitted dose curve at least 0.9, where 1 is the maximum); details: HepG2 Attagene TRANS reporter, ERRa transactivation
Sequence of Steroid hormone receptor ERR1 (Homo sapiens) (P11474 whole entry, looked up, the tested form may be a part): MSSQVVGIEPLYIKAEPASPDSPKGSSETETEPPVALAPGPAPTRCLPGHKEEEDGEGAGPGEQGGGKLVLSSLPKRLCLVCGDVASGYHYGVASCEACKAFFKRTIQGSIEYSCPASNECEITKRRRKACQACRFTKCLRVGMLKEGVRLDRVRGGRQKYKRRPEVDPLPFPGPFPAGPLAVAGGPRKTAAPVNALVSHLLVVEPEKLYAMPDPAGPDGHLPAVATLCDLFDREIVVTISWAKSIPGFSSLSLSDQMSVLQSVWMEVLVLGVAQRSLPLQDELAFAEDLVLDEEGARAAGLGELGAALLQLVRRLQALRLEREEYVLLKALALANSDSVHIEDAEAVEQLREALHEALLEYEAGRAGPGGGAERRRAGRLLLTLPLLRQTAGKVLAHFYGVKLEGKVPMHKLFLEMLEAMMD
Procedure, shortened: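 Signal gain relative to DMSO for an ERRa-Gal4 chimeric receptor, read as reporter mRNA by RT-PCR/capillary electrophoresis. Human HepG2 liver cells, transient multiplex reporter transfection, 24 h chemical exposure.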

Measured: AC50

CC1=NN(c2ccc(S(=O)(=O)O)cc2)C(=O)C1N=Nc1ccccc1 (stereo not given)
active: [3] 100 µM
not listed: [18] | [19] | [20]
inactive: all other assays above

CC(C)c1ccc(O)c(C(C)C)c1
active: [3] 2.98 µM | [16] 33.4 µM
not listed: [9] | [19] | [20]
inactive: all other assays above

CC(C)(CO)C(O)C(=O)NCCCO (stereo not given)
not listed: [15] | [16] | [18] | [19] | [20]
inactive: all other assays above

N#Cc1ccc(C2CCCc3cncn32)cc1 (stereo not given)
active: [3] 23.9 µM | [16] 25.8 µM
not listed: [9] | [20]
inactive: all other assays above

Cc1ccc([N+](=O)[O-])cc1N
active: [3] 45.4 µM
not listed: [15] | [18] | [20]
inactive: all other assays above

C=CC(=O)OCC(C)OCC(C)OCC(C)OC(=O)C=C (stereo not given)
active: [2] 64.5 µM | [3] 2.25 µM | [5] 44.5 µM | [8] 100 µM | [11] 71.5 µM | [13] 143 µM | [14] 6.27 µM
not listed: [16] | [18] | [20]
inactive: all other assays above

COC(=O)C=Cc1ccccc1
not listed: [5] | [18] | [20]
inactive: all other assays above

Cn1ccnc1
not listed: [5] | [7] | [16] | [19]
inactive: all other assays above

OCCCc1ccccc1
not listed: [5] | [7] | [15] | [19]
inactive: all other assays above

COc1ccc(-c2coc3cc(O)cc(O)c3c2=O)cc1
active: [3] 24.9 µM | [4] 100 µM | [14] 27 µM | [16] 0.432 µM | [17] 100 µM
not listed: [5] | [8] | [15] | [20]
inactive: all other assays above

C=CC(=O)OCCCCCCOC(=O)C=C
active: [2] 75.7 µM | [8] 100 µM | [14] 25.6 µM | [17] 26.6 µM
not listed: [5] | [19]
inactive: all other assays above

C=C(C)C(=O)OCC(O)COc1ccc(C(C)(C)c2ccc(OCC(O)COC(=O)C(=C)C)cc2)cc1 (stereo not given)
active: [2] 42.2 µM | [3] 2.17 µM | [4] 14.7 µM | [6] 65 µM | [10] 28.3 µM | [14] 9.75 µM | [17] 26.3 µM
not listed: [8] | [9] | [16] | [20]
inactive: all other assays above

c1ccc2c(c1)[nH]c1ccccc12
active: [3] 9.54 µM
not listed: [5] | [14] | [20]
inactive: all other assays above

C=CC(=O)O[C@H]1C[C@@H]2CC[C@@]1(C)C2(C)C
active: [3] 1.52 µM | [4] 29.7 µM | [7] 160 µM | [10] 141 µM | [15] 162 µM | [16] 100 µM
not listed: [5] | [18] | [19] | [20]
inactive: all other assays above

CC(C)(O)Cc1ccccc1
not listed: [8] | [11] | [15] | [19]
inactive: all other assays above

O=C(O)CC(C(=O)O)S(=O)(=O)O (stereo not given)
not listed: [8] | [9] | [16] | [20]
inactive: all other assays above
